Data: PubChem BioAssay (NCI)
Where “and” joins values, the source holds several entries; their conditions need not be identical. Identical values can stand only once. Compounds without any hit were thinned out: in the full panel of roughly 83,000, 20% have a hit.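 Treatment: one concentration, 48 hours, 96-well format. Scoring: percent growth, with anything below 10 considered active.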 Calls of active or inactive are those of the source.

Key:
Test in all cases: NCI-60 one-dose screen, 48 h (100 = growth as untreated, 0 = no growth, -100 = all killed)
NCI-H23 lung = system: NCI-H23 lung
NCI-H226 lung = system: NCI-H226 lung
NCI-H322M lung = system: NCI-H322M lung
HOP-62 NSCLC = system: HOP-62 NSCLC
NCI-H460 lung = system: NCI-H460 lung
HOP-92 NSCLC = system: HOP-92 NSCLC
NCI-H522 lung = system: NCI-H522 lung
A549/ATCC NSCLC = system: A549/ATCC NSCLC
786-0 renal = system: 786-0 renal

Measured: growth

COc1ccc(N)c2c1C(=O)c1ccccc1C2=O
inactive: NCI-H23 lung; 10 µM 99.6% | NCI-H226 lung; 10 µM 93.5% | NCI-H322M lung; 10 µM 91.1% | HOP-62 NSCLC; 10 µM 111% | NCI-H460 lung; 10 µM 98.1% | HOP-92 NSCLC; 10 µM 84.1% | NCI-H522 lung; 10 µM 88.6% | A549/ATCC NSCLC; 10 µM 96.7% | 786-0 renal; 10 µM 112%

O=C1c2cccc3cc([N+](=O)[O-])cc(c23)C(=O)N1CCN1CCCC1
inactive: NCI-H322M lung; 10 µM 23.7%
active: NCI-H23 lung; 10 µM -21.7% | NCI-H226 lung; 10 µM -62.2% | HOP-62 NSCLC; 10 µM -23.3% | NCI-H460 lung; 10 µM -28.8% | HOP-92 NSCLC; 10 µM 0.989% | NCI-H522 lung; 10 µM -54.1% | A549/ATCC NSCLC; 10 µM -28.6% | 786-0 renal; 10 µM -18.8%

CC(=O)O[C@H]1C(=O)[C@@]2(C)[C@H]([C@H](OC(=O)c3ccccc3)[C@]3(O)C[C@H](OC(=O)[C@H](O)[C@@H](NC(=O)c4ccccc4)c4ccccc4)C(C)=C1C3(C)C)[C@]1(OC(C)=O)CO[C@@H]1C[C@@H]2O
active: NCI-H460 lung; 2.5 µM 3.32% | NCI-H460 lung; 5 µM 4.65% | NCI-H460 lung; 10 µM 8.92% and 6.58% | NCI-H522 lung; 2.5 µM -12.4% | NCI-H522 lung; 5 µM 1.57%
-16.2% (active) and 11.8% (inactive): NCI-H522 lung; 10 µM
inactive: NCI-H23 lung; 0.01 µM 24.1% | NCI-H23 lung; 2.5 µM 23.2% | NCI-H23 lung; 5 µM 30.5% | NCI-H23 lung; 10 µM 40.3% and 34.8% | NCI-H226 lung; 0.01 µM 67.6% | NCI-H226 lung; 2.5 µM 27.4% | NCI-H226 lung; 5 µM 32.1% | NCI-H226 lung; 10 µM 77.4% and 31% | NCI-H322M lung; 0.01 µM 53.8% | NCI-H322M lung; 2.5 µM 30.7% | NCI-H322M lung; 5 µM 30.1% | NCI-H322M lung; 10 µM 21.2% and 30.1% | HOP-62 NSCLC; 0.01 µM 48.2% | HOP-62 NSCLC; 2.5 µM 12.5% | HOP-62 NSCLC; 5 µM 15.4% | NCI-H460 lung; 0.01 µM 13.8% | HOP-92 NSCLC; 0.01 µM 53.2% | HOP-92 NSCLC; 2.5 µM 32.9% | HOP-92 NSCLC; 5 µM 42.7% | HOP-92 NSCLC; 10 µM 37.4% | NCI-H522 lung; 0.01 µM 22.1% | A549/ATCC NSCLC; 0.01 µM 31.4% | A549/ATCC NSCLC; 2.5 µM 18.5% | A549/ATCC NSCLC; 5 µM 21.2% | A549/ATCC NSCLC; 10 µM 47.3% and 29.9% | 786-0 renal; 0.01 µM 51.7% | 786-0 renal; 2.5 µM 17.7% | 786-0 renal; 5 µM 31% | 786-0 renal; 10 µM 42.2% and 42.3%
30.7% (inactive) and 6.92% (active): HOP-62 NSCLC; 10 µM

Cc1c(-c2ccccc2)[nH]c2ccccc12
inactive: NCI-H23 lung; 10 µM 103% | NCI-H226 lung; 10 µM 95.3% | NCI-H322M lung; 10 µM 108% | HOP-62 NSCLC; 10 µM 104% | NCI-H460 lung; 10 µM 104% | HOP-92 NSCLC; 10 µM 71.8% | NCI-H522 lung; 10 µM 86.1% | A549/ATCC NSCLC; 10 µM 102%

C=C1N(C)c2ccc(Cl)cc2C1(C)C
inactive: NCI-H23 lung; 10 µM 52% | NCI-H226 lung; 10 µM 67.6% | NCI-H322M lung; 10 µM 84.2% | HOP-62 NSCLC; 10 µM 63.6% | NCI-H460 lung; 10 µM 39.4% | HOP-92 NSCLC; 10 µM 48.1% | NCI-H522 lung; 10 µM 23.7% | A549/ATCC NSCLC; 10 µM 44.4% | 786-0 renal; 10 µM 75.8%

Cn1c2nc3ccccc3c-2nc2ccccc21
inactive: NCI-H23 lung; 10 µM 94.1% and 91.3% | NCI-H226 lung; 10 µM 104% | NCI-H322M lung; 10 µM 99.7% and 88.7% | HOP-62 NSCLC; 10 µM 80.5% and 85.1% | NCI-H460 lung; 10 µM 86.9% and 86.5% | HOP-92 NSCLC; 10 µM 77.6% and 79.1% | NCI-H522 lung; 10 µM 102% and 87.8% | A549/ATCC NSCLC; 10 µM 96.1% and 86.3% | 786-0 renal; 10 µM 96.6% and 94.4%

S=P(N1CC1)(N1CC1)N1CC1
inactive: NCI-H23 lung; 10 µM 100% and 73.4% | NCI-H23 lung; 100 µM 33% | NCI-H226 lung; 10 µM 102% and 80.4% | NCI-H226 lung; 100 µM 62.4% | NCI-H322M lung; 10 µM 102% and 98.2% | NCI-H322M lung; 100 µM 89.4% | HOP-62 NSCLC; 10 µM 109% and 36.8% | HOP-62 NSCLC; 100 µM 47.9% | NCI-H460 lung; 10 µM 116% and 40.2% | NCI-H460 lung; 100 µM 26.3% | HOP-92 NSCLC; 10 µM 99.9% | HOP-92 NSCLC; 100 µM 36.1% | NCI-H522 lung; 10 µM 104% and 82.9% | NCI-H522 lung; 100 µM 59.5% | A549/ATCC NSCLC; 10 µM 103% and 69.9% | A549/ATCC NSCLC; 100 µM 52.2% | 786-0 renal; 10 µM 100% and 83.6% | 786-0 renal; 100 µM 21.6%

Cn1ncc2cc3c(Nc4ccc(Cl)cc4)cccc3nc21
inactive: NCI-H23 lung; 10 µM 85.6% | NCI-H226 lung; 10 µM 94.4% | NCI-H322M lung; 10 µM 104% | HOP-62 NSCLC; 10 µM 89.3% | NCI-H460 lung; 10 µM 89.8% | HOP-92 NSCLC; 10 µM 77% | NCI-H522 lung; 10 µM 83.8% | A549/ATCC NSCLC; 10 µM 80% | 786-0 renal; 10 µM 89.3%

O=c1[nH]cc(/C=N\Nc2ccccc2)c(=O)[nH]1
inactive: NCI-H23 lung; 10 µM 89.9% | NCI-H226 lung; 10 µM 87.7% | NCI-H322M lung; 10 µM 58.1% | HOP-62 NSCLC; 10 µM 62.7% | NCI-H460 lung; 10 µM 47.6% | HOP-92 NSCLC; 10 µM 96.7% | NCI-H522 lung; 10 µM 19.7% | A549/ATCC NSCLC; 10 µM 29.4% | 786-0 renal; 10 µM 79.6%

Cc1cc(N=C2C=CC(=[N+](C)C)C=C2)c(N)cc1N
inactive: NCI-H23 lung; 10 µM 78.2% | NCI-H226 lung; 10 µM 97.9% | NCI-H322M lung; 10 µM 93.7% | HOP-62 NSCLC; 10 µM 101% | NCI-H460 lung; 10 µM 102% | HOP-92 NSCLC; 10 µM 97.3% | NCI-H522 lung; 10 µM 77.7% | A549/ATCC NSCLC; 10 µM 84.6% | 786-0 renal; 10 µM 96%

NCc1c(O)ccc2ccccc12
inactive: NCI-H23 lung; 10 µM 102% | NCI-H226 lung; 10 µM 96.2% | NCI-H322M lung; 10 µM 96.4% | HOP-62 NSCLC; 10 µM 90.7% | NCI-H460 lung; 10 µM 108% | HOP-92 NSCLC; 10 µM 73% | NCI-H522 lung; 10 µM 95% | A549/ATCC NSCLC; 10 µM 94.7% | 786-0 renal; 10 µM 103%

O=S(=O)(c1cc(Cl)ccc1O)c1cc(Cl)ccc1O
active: HOP-92 NSCLC; 10 µM 6.03%
inactive: NCI-H23 lung; 10 µM 84.6% | NCI-H226 lung; 10 µM 78.1% | NCI-H322M lung; 10 µM 106% | HOP-62 NSCLC; 10 µM 83.7% | NCI-H460 lung; 10 µM 85.1% | NCI-H522 lung; 10 µM 63.9% | A549/ATCC NSCLC; 10 µM 81.3% | 786-0 renal; 10 µM 86.7%

O=C1C=CC(=O)N1c1ccc(N2C(=O)C=CC2=O)cc1
active: NCI-H522 lung; 10 µM -11.5%
inactive: NCI-H23 lung; 10 µM 91.3% | NCI-H226 lung; 10 µM 84.8% | NCI-H322M lung; 10 µM 92.4% | HOP-62 NSCLC; 10 µM 86.8% | NCI-H460 lung; 10 µM 103% | HOP-92 NSCLC; 10 µM 123% | A549/ATCC NSCLC; 10 µM 101% | 786-0 renal; 10 µM 103%

O=[N+]([O-])c1cc(S(=O)(=O)Nc2ccccc2)ccc1Cl
inactive: NCI-H23 lung; 10 µM 97% | NCI-H226 lung; 10 µM 99% | NCI-H322M lung; 10 µM 90.9% | HOP-62 NSCLC; 10 µM 104% | NCI-H460 lung; 10 µM 108% | HOP-92 NSCLC; 10 µM 90% | NCI-H522 lung; 10 µM 73.8% | A549/ATCC NSCLC; 10 µM 91.6% | 786-0 renal; 10 µM 100%

COc1ccc(C(C#N)=C2C=CC(=NO)C=C2)cc1
inactive: NCI-H23 lung; 10 µM 94.9% | NCI-H322M lung; 10 µM 94.3% | HOP-62 NSCLC; 10 µM 47.7% | NCI-H460 lung; 10 µM 65.8% | HOP-92 NSCLC; 10 µM 137% | A549/ATCC NSCLC; 10 µM 88.9% | 786-0 renal; 10 µM 34.9%
active: NCI-H226 lung; 10 µM -14.3% | NCI-H522 lung; 10 µM -24.7%

CN(C)c1ccc(/C=C/c2ccnc3ccccc23)cc1N
active: HOP-92 NSCLC; 10 µM -3.62%
inactive: NCI-H23 lung; 10 µM 48.8% | NCI-H226 lung; 10 µM 53% | NCI-H322M lung; 10 µM 85.1% | HOP-62 NSCLC; 10 µM 77.2% | NCI-H460 lung; 10 µM 77.9% | NCI-H522 lung; 10 µM 56.6% | A549/ATCC NSCLC; 10 µM 72.6% | 786-0 renal; 10 µM 85.6%

Cc1cc(O)c2c(c1O)C(=O)C13C(=C2O)C(=O)C2C(O)C1C1C(O)C3C(=O)C3=C(O)c4c(O)cc(C)c(O)c4C(=O)C321 (configuration not stated)
inactive: NCI-H23 lung; 10 µM 32.3% | NCI-H322M lung; 10 µM 19.4%
active: NCI-H226 lung; 10 µM -2.71% | HOP-62 NSCLC; 10 µM 3.99% | NCI-H460 lung; 10 µM 0.0816% | HOP-92 NSCLC; 10 µM -18.2% | NCI-H522 lung; 10 µM 5.74% | A549/ATCC NSCLC; 10 µM -11.4% | 786-0 renal; 10 µM -33.2%

O=C(O)c1ccccc1.[Ag]
inactive: NCI-H23 lung; 10 µM 99.3% | NCI-H226 lung; 10 µM 104% | NCI-H322M lung; 10 µM 109% | HOP-62 NSCLC; 10 µM 108% | NCI-H460 lung; 10 µM 100% | HOP-92 NSCLC; 10 µM 107% | A549/ATCC NSCLC; 10 µM 54% | 786-0 renal; 10 µM 108%
active: NCI-H522 lung; 10 µM -25.1%
